Compounds with a hit are over-represented: about 2.9% of the library has one in this group of screens.
CF NFkB block – cystic fibrosis NF-kB activation inhibition; KKLEB NF-kB-GFP reporter, PAF-induced, GFP fluorescence overnight; inhibition, % at 5 µM; actives 0.86% (n = 360,000); AID 588850;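 active = at least 50% inhibition at 5 µM, scaled per plate between neutral and stimulator controls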;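 also: PAF is a Pseudomonas aeruginosa culture filtrate used as stimulus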
Peg3 promoter – inhibitors of Peg3 promoter. inhibition, % at 20 µM. HeLa PEG-Prom luciferase reporter, luminescence, overnight. actives 1.7% (n = 360,000). AID 588405;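 active = inhibition of at least 50% at 20 µM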
KKLEB tox – reduces viability of KKLEB cystic fibrosis airway cells | KKLEB CF airway cells viability, ATPlite luminescence, overnight; hits give low values; cells stimulated with P. aeruginosa culture filtrate | activity change (cytotoxicity), % at 5 µM | actives 0.36% (n = 360,000) | AID 602141;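 active = corrected activity change at or below -50% at 5 µM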
EBV LMP1 NFkB – inhibitors of Epstein-Barr LMP1-induced NF-kappaB reporter; actives 0.69% (n = 350,000); inhibition, % at 12.5 µM; LMP1-induced NF-kappaB luciferase reporter cells, luminescence; AID 504558; in the data active = inhibition above about 41%; inconclusive = no clear call, values can overlap the other calls
TRPM1 prom inh – inhibitors of MITF-driven TRPM1 promoter in melanoma cells | SK-MEL-5 TRPM1 promoter luciferase, 24 h | inhibition, % at 12.5 µM | actives 0.83% (n = 330,000) | AID 488899;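 active = mean inhibition across replicates of 60% or more, whatever share of single replicates reaches that level; inconclusive = some that reach 60%, reason not given; inactive = mean inhibition across replicates below 60%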
Shn3 3UTR inh – Schnurri-3 reporter inhibition in Clone20 osteoblasts. Clone20 osteoblast Shn3 3'UTR firefly luciferase, 24 h. actives 0.52% (n = 360,000). inhibition, % at 12.5 µM;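 active = mean inhibition of at least 75% with every replicate also reaching 75%; inconclusive = mean inhibition at least 75% but some replicate below; inactive = mean inhibition below 75%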
A number is an active result; . = inactive; ? = inconclusive; / = no result shown.

SMILES	CF NFkB block	Peg3 promoter	KKLEB tox	EBV LMP1 NFkB	TRPM1 prom inh	Shn3 3UTR inh
CSC(=N/N=C(\N)c1cnccn1)SC	.	.	.	43	.	.
O=S(=O)(c1ccccc1)c1ncc(C(F)(F)F)cc1O	.	.	.	.	.	.
O=C(Oc1ccc(N(C(=O)c2ccncc2)S(=O)(=O)c2ccc(F)cc2)cc1)c1ccncc1	.	.	.	.	.	.
CC(C)CCCCCCCCCCCCC(=O)NCC(=O)NC1C(C)OC(Nc2ncnc3nc[nH]c23)C(O)C1O (stereo not drawn)	83	100	.	92	69	92
COc1ccc(-c2cc(C(=O)Nc3c(C)n(C)n(-c4ccccc4)c3=O)c3ccccc3n2)cc1	.	.	.	.	.	.
Clc1ccccc1/C=N/Nc1cc(N2CCOCC2)ncn1	.	.	.	.	.	.
CCOC(=O)c1c(NC(=O)CSc2nc3ccc(OC)cc3[nH]2)sc2c1CC(C)(C)NC2(C)C	.	91	.	.	.	.
O=C(NC1CCCC1)C(c1ccc(F)cc1)N(Cc1ccc(Cl)cc1)C(=O)CCl (stereo not drawn)	.	62	.	.	.	.
COc1cc(C2C(C#N)=C(N)Oc3cc4c(cc32)OCO4)cc(OC)c1OC (stereo not drawn)	.	.	.	.	77	.
CN(C)c1ccc(C(=O)c2ccccc2)cc1	.	.	.	.	.	.
CCCc1ccc2c(C(F)(F)F)cc(C(F)(F)F)cc2n1	.	.	.	/	/	.
CCOC(=O)c1c(C)[nH]c(C(=O)COC(=O)c2[nH]c(C)c(C(C)=O)c2C)c1C	.	.	.	.	.	.
Cc1ccc(NC(=O)c2ccc(N3CCOCC3)c([N+](=O)[O-])c2)cc1S(=O)(=O)N1CCOCC1	.	65	.	.	.	.
CN(C)CCCN(C(=O)c1ccc([N+](=O)[O-])s1)c1nc2cc3c(cc2s1)OCCO3	.	.	.	.	66.9	.
COc1cc(/C=N/N=C(N)N)ccc1OCc1ccc(Cl)cc1	.	102.5	.	.	89.0	.
COc1cc2c(cc1[N+](=O)[O-])-c1ccc([N+](=O)[O-])cc1C2=NO	.	52	.	.	/	.
COc1ccccc1NS(=O)(=O)c1cccc(C(=O)NC2CCN(Cc3ccccc3)CC2)c1	.	.	.	.	.	87
CCN(CC)S(=O)(=O)c1cc(NC(=O)C2CCN(c3ncnc4sc(C)c(C)c34)CC2)ccc1Cl	.	67.2	.	.	63.8	89.0
Cc1nn(-c2ccccc2)c(C)c1/C=N/NC(=O)c1cc(-c2ccccc2)n[nH]1	64	.	.	.	.	.
COc1cc2c3nnc(-c4ccc(F)cc4)c-3cn(Cc3ccc(C)cc3)c2cc1OC	.	65.6	.	.	85.5	.
COc1ccc(S(=O)(=O)N2CCN(c3cc(-c4ccccc4)nc4ncnn34)CC2)cc1	.	.	.	.	.	87
COc1ccc(CCN2CCC(Nc3nc4ccccc4n3Cc3ccc(F)cc3)CC2)cc1	.	82.0	.	.	95.8	.
CCOc1ccc(CNCCc2ccc(S(N)(=O)=O)cc2)cc1	.	.	.	.	.	.
OC(CNC1CCCC1)COc1ccccc1Br (stereo not drawn)	.	.	.	.	.	.
CCOc1ccc(OCc2cccc(C(=O)N3CCOCC3)c2)cc1	.	.	.	84	.	.
SMILES	CF NFkB block	Peg3 promoter	KKLEB tox	EBV LMP1 NFkB	TRPM1 prom inh	Shn3 3UTR inh
COc1ccc(C(C(=O)NC2CCCCC2)N(C(=O)CCl)c2ccc(Cl)cc2)cc1 (stereo not drawn)	97	74	-99	.	79	94
CN(Cc1ccc(OCC(O)CN2CCCCC2)cc1)Cc1ccnc2ccccc12 (stereo not drawn)	.	.	.	.	.	87
Cc1ccc(-c2nc3cccnc3o2)cc1NC(=O)COc1ccc(C(C)(C)C)cc1	.	58	.	81	.	95
Cc1ccc(C(=O)Nc2cccc(C(F)(F)F)c2)cc1NC(=O)c1c[nH]c2cc(C(F)(F)F)ccc2c1=O	.	.	.	.	.	.
O=C(c1cnc(Cl)c(Cl)c1)N1CCN(S(=O)(=O)c2cccs2)CC1	.	.	.	.	/	.
O=C(Nc1cccs1)Nc1nnc([C@@H]2C[C@H](O)[C@@H](CO)O2)s1	.	.	.	/	/	.
CC(C)c1ccc(Oc2cccc3c2S(=O)(=O)N(C2CCCC2)CC(COCc2ccccc2)O3)cc1 (stereo not drawn)	.	.	.	.	.	86
CC(C)CC1C(=O)N(Cc2cn(Cc3ccco3)nn2)CCS(=O)(=O)N1Cc1ccc(-c2cccc(CO)c2)cc1 (stereo not drawn)	.	.	.	.	/	.
Cc1ccc(S(=O)(=O)/N=C2\C=C(Nc3cccc(C(=O)O)c3)C(=O)c3ccccc32)c(C)c1	92	.	.	.	.	.
O=C(Nc1ncc(Br)s1)C(Cc1ccccc1)n1cccc1 (stereo not drawn)	.	.	.	91	.	.
Cc1ccc(C(O)c2ncc(-c3ccc(F)cc3)[nH]2)cc1F (stereo not drawn)	.	.	.	/	/	.
CN(Cc1ccccc1)C(=O)c1[nH]cnc1C(=O)Nc1ccc(Br)cc1F	.	.	.	.	/	.
COc1ccc2cc(-c3ccsc3)ncc2c1	.	.	.	.	62	.
CCn1c(=S)[nH]c2c(=O)n(C)c(=O)n(C)c21	.	.	.	.	.	.
Cc1cccc(N/C=C/c2onc(C)c2[N+](=O)[O-])c1	.	.	.	.	.	.
CC1=NOC(=O)/C1=C\c1ccc(-c2ccc(Br)cc2)o1	.	89	.	.	79	.
COCCn1c(-c2ccc(OC)cc2)cnc1SCC(=O)Nc1cc(C)on1	.	.	.	.	.	.
Cc1cc(C)n(-c2nc(SCCN(C)C)c3c4c(sc3n2)COC(C)(C)C4)n1	.	54	.	.	.	.
Cc1cc2ncn(/N=C/c3ccc([N+](=O)[O-])s3)c2cc1C	.	73.3	.	.	.	.
CS(=O)(=O)N1CCN(c2ccccc2NC(=O)c2ccc([N+](=O)[O-])o2)CC1	.	.	.	.	.	.
Cc1ccc(NC(=O)CCS(=O)(=O)c2ccc3nc(C)sc3c2)c(C)c1	.	.	.	/	/	.
COc1ccc(C2CC=C(C(C)=O)CN2S(=O)(=O)c2ccccc2)cc1 (stereo not drawn)	.	.	.	/	/	.
CNc1snc(C)c1C(=O)OC(C)C(=O)Nc1ccc(F)cc1 (stereo not drawn)	.	.	.	.	.	.
Cc1ccc(Cl)cc1N1CCN(C(=O)C2CCC(=O)N(C3CCCCCC3)C2)CC1 (stereo not drawn)	.	.	.	.	.	86
CC1(C)C=Cc2c(c3c(c4c(=O)c(-c5ccc(O)cc5)coc24)OC(C)(C)CC3)O1	.	63	.	.	.	.
